# A selection: hits, their analogues and other compounds. The true share with any hit is near 9.9%.
# Tau FP inhib: tau fibrillization inhibition (FP); K18 P301L tau heparin fibrillization, Alexa594 FP, 6 h; Potency, µM (titrated, usually from 57.7 µM), without a hit: top-dose activity, negative = inhibition, usual class: inhibitors; 0.39% of 280,000 active; further: nearly all actives have a fitted effect of over 55% in size
# Target sequence (P10636 561-689 P618L limits assumed): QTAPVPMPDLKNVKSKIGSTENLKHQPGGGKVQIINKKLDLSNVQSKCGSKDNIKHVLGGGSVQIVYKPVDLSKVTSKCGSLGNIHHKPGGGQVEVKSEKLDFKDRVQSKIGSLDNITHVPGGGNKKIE
#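 Human K18 P301L fragment (15 uM unlabeled plus 0.24 uM Alexa 594-labeled) in 100 mM sodium acetate pH 7 with compound, aggregation induced by 20 uM heparin for 6 hr at 37 C. ThT (30 uM) added for 1 hr, then Alexa 594 FP read.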
# JMJD2E inh: blocks human JMJD2E demethylase activity. AID 2147. JMJD2E catalytic domain, FDH-coupled NADH fluorescence (FDH is formaldehyde dehydrogenase). 1.6% of 230,000 active. Potency, µM (top dose mostly 57.1 µM), for the others: at the highest dose activity change, negative = inhibition, actives largely listed as inhibitors; active means well fitted inhibition curve with a large enough effect, not every such curve was filed as active; inconclusive means small, poorly fitted or top-dose-only effect, or another doubt; inactive means no such curve, though single readings can be large or run the other way;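 further: 0% = wells with enzyme and -100% = buffer wells without enzyme; nearly all actives have a fitted effect of over 50% in size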
# ALDH1A1 inh: inhibitors of human aldehyde dehydrogenase 1A1. Purified ALDH1A1, NADH fluorescence, propionaldehyde substrate. AID 1030. Potency, µM (series often up to 75.3 µM), for inactives: at the highest dose activity, negative = inhibition, actives largely listed as inhibitors. 7.3% of 220,000 active; active means well fitted inhibition curve with a large enough effect, not every such curve was filed as active; inconclusive means small, poorly fitted or top-dose-only effect, or another doubt; inactive means no such curve, though single readings can be large or run the other way;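 further: plate controls were no enzyme wells and a reference inhibitor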
# Target sequence (P00352 whole entry, looked up): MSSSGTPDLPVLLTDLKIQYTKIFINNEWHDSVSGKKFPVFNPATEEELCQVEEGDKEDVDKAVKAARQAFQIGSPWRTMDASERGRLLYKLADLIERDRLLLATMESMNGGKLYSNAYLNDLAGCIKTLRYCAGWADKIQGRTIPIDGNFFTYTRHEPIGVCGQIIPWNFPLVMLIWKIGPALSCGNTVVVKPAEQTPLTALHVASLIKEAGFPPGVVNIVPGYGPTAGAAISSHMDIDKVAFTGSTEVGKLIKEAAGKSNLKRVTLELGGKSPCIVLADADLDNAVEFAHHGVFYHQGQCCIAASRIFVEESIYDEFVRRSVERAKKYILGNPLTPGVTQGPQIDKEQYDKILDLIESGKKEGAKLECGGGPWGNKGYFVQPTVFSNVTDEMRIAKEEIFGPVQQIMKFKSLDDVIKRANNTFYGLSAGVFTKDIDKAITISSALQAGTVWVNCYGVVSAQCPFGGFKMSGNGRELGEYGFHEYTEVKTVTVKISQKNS
# Tau fluor cs: counter-screen for tau fibril formation inhibitors; Potency, µM (top dose mostly 57.7 µM), for inactives: top-dose activity change, negative = decrease; 0.93% of 280,000 active; tau K18 P301L Alexa594 fluorescence, heparin fibrillization; further: nearly all actives have a fitted effect of over 55% in size
#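 Human K18 P301L tau (15 uM unlabeled plus 0.24 uM Alexa 594-labeled, final) in 100 mM sodium acetate pH 7 was mixed with compound and 20 uM heparin and incubated 6 hr at 37 C.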
# Tau fibril ThT: blocks human tau fibril formation measured by thioflavin T; P10636; Potency, µM (top dose mostly 57.4 µM), for the others: at the highest dose activity, negative = inhibition, most hits filed as inhibitors; 2.1% of 270,000 active; recombinant tau K18 P301L (four-repeat tau fragment), heparin-induced fibrillization, ThT fluorescence; further: nearly all actives have a fitted effect of over 55% in size
#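 Aggregation was driven by heparin (20 uM final) acting on recombinant tau […] bearing P301L in 100 mM sodium acetate pH 7; fibrils were detected with Thioflavin T.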
# HPGD block: inhibitors of human 15-hydroxyprostaglandin dehydrogenase (HPGD); Potency, µM, for the others: top-dose activity change, negative = inhibition, hits mostly inhibitors; purified HPGD, NADH fluorescence kinetic, PGE2 substrate; P15428; 4.3% of 150,000 active; active means well fitted inhibition curve with a large enough effect, not every such curve was filed as active; inconclusive means small, poorly fitted or top-dose-only effect, or another doubt; inactive means no such curve, though single readings can be large or run the other way
#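 NADH formation kinetics: reaction with 30 uM PGE2 and 1 mM NAD+ (final), 20 nM enzyme, Tris-HCl pH 8 with Tween 20, after 15 min compound preincubation at room temperature. Fluorescence change, last versus first of five reads.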
# An asterisk follows results filed as active; ? = inconclusive; . = no result given; ! = a repeat was not active; [ ] = dose if it differs, or a comment. Unless noted, the call rests on the fitted dose curve; in most records, active means well fitted curve in the direction sought with a large enough effect; inconclusive means small, poorly fitted or top-dose-only effect, or another doubt; inactive means no such curve, though single readings can be large; an effect the other way counts as inactive or inconclusive. Unless noted, on the % scale 0 is the no-effect control and ±100 the full control effect; potency means the concentration at half of the fitted maximal effect.
SMILES,Tau FP inhib,JMJD2E inh,ALDH1A1 inh,Tau fluor cs,Tau fibril ThT,HPGD block
CN[C@@H]1NC(=O)c2ccccc2N1Cc1ccc(F)cc1,.,.,15.9%[13.5 µM],.,.,-3.5%
O=C(CSc1nc2cc3ccccc3cc2[nH]1)Nc1cccc(C(F)(F)F)c1,3.16µM*,.,.,?,-6.4%,.
CC(C)(C)NC(=O)C(c1ccncc1)N(C(=O)Cn1nnc(-c2ccc(F)cc2)n1)c1cccc(F)c1 (stereo not given),10.1%[2.34 µM],-1.8%,-0.4%,1.7%[2.34 µM],-2.3%,.
Cc1ccc(Cl)cc1N1CCN(C(=O)CSc2nnc3n2C(C)(C)Cc2ccccc2-3)CC1,4.1%,-1.5%,?,-9.1%,?,-8.3%
O=C(O)C(Cc1ccccc1)N1C(=O)/C(=C/c2cccnc2)SC1=S (stereo not given),-18.1%,-19.3%,.,-8.3%,?,.
O=C(Nc1ccc(C(=O)N2CCOCC2)cc1)Nc1cccc(Cl)c1,?,-2.6%,22.1%,?,-9.1%,28.2µM*
O=C(Nc1nc2c(F)cccc2s1)c1ccc(S(=O)(=O)N2CCCc3ccccc32)cc1,-8.4%,.,.,-1.5%,5.5%,.
O=C(Cn1c(=O)n(Cc2ccco2)c(=O)c2c3c(sc21)CCCCC3)c1ccccc1,-0.7%,0.0%,?,-11.6%,?,-17.4%
CC(=O)c1ccc(N/N=C(/C(N)=O)C2=NC(C)(C)Cc3ccccc32)cc1,4.6%,-5.2%,-3.9%,-25.7%,?,-14.5%
C/C(=N\NS(=O)(=O)c1ccc([N+](=O)[O-])cc1)c1cccs1,5.8%,-2.1%,0.6%,-17.7%,?,.
CC1=NN(c2ccccc2)C(=O)C1N=Nc1ccccc1 (stereo not given),3.7%,7.1%,19.2%,-9.7%,?,-1.0%
CCOc1cc(/C=C2\SC(=N)N(c3nonc3N)C2=O)ccc1OCC(N)=O,-3.4%,-11.7%,-18.2%,-7.3%,-15.7%,12.6µM*
CCCCN(CC)S(=O)(=O)c1ccc(C(=O)Nc2nnc(-c3cccs3)o2)cc1,5.4%,25.1µM*,?,-20.9%,?,-21.7%
COCC(C)NC(=O)c1noc2c1CCc1cc(OC)ccc1-2 (stereo not given),5.3%,-11.7%,-10.3%,-3.0%,-12.9%,-13.1%
COc1ccccc1-c1nccc(NCc2cnc(C)cn2)n1,3.4%,?,3.4%,-2.2%,0.4%,-16.6%
O=C1c2ccccc2C(=O)c2c1cccc2-n1nnc2ccccc21,7.6%,2.1%,.,-11.4%,-1.6%,.
COc1cc2[nH]c(=S)nc(NCc3cccs3)c2cc1OC,-2.8%,4.2%,11.2µM*,-17.7%,?,.
COC(=O)NC(c1ccco1)[C@]1(C(C)=O)CCCC1=O (stereo not given in full),-1.3%[11.6 µM],.,13.4%[13.5 µM],-11.5%[11.6 µM],-10.7%[11.5 µM],.
CCOC(=O)c1sc(NC(=O)c2cccc(S(=O)(=O)N3CCN(C)CC3)c2)cc1C,?,-20.1%,?,?,-4.3%,25.1µM*
CC(=O)c1cccc([N+](=O)[O-])c1,.,.,28.2µM*,.,.,-12.6%
O=C(CSc1nnc2scc(-c3ccccc3)n12)Nc1ccc2c(c1)OCCO2,9.2%,9.0%,15.8µM*,-3.2%,-10.1%,-8.4%
Cc1ccc(OCC(=O)N(Cc2ccc(N(C)C)cc2)C2CCS(=O)(=O)C2)cc1C (stereo not given),-14.2%,1.5%,.,-24.6%,-16.1%,.
C=CCN(c1ccccc1)S(=O)(=O)c1cccc(C(=O)Nc2nc3ccccc3[nH]2)c1,-11.3%,28.2µM*,?,-19.2%,10.0%,?
O=C(CNc1ccccc1)N/N=C/c1ccc([N+](=O)[O-])cc1,10.4%,-11.7%,3.55µM*,-27.3%,?,-2.2%
Cc1ccc(NC(=O)CNc2ccc(Cl)c(Cl)c2)cc1S(=O)(=O)N(C)C,-5.5%,7.4%,?,15.8µM*[quencher],-3.6%,-1.4%
SMILES,Tau FP inhib,JMJD2E inh,ALDH1A1 inh,Tau fluor cs,Tau fibril ThT,HPGD block
Cc1ccc(CNC(=O)Cn2cc(S(=O)(=O)Cc3cccc(Cl)c3)c3ccccc32)cc1,-10.0%,.,.,-20.9%,3.6%,.
O/N=C/c1cc(Br)cc(Br)c1OCc1ccccc1,?,-6.4%,11.0%,?,?,14.1µM*
Cc1sc2nc(SC3CCOC3=O)n(Cc3ccccc3)c(=O)c2c1C (stereo not given),-7.6%,0.7%,15.8µM*,-25.9%,-18.4%,.
O=C(/C=C/Nc1ccc(F)cc1Br)c1ccccc1,1.0%,-14.2%,2.2%,1.7%,?,-8.0%
CC1(C)NC(=O)N(CC(=O)OCC(=O)Nc2cc(S(=O)(=O)N3CCCCCC3)ccc2Cl)C1=O,1.8%,0.7%,?,-0.2%,-0.6%,-7.9%
CCOC(=O)c1cc(-c2ccccc2)n(CCC(=O)N2CCN(c3ccccn3)CC2)c1C,7.0%,?,-0.5%,7.5%,-1.8%,-10.2%
CC12C=CC(=O)C=C1[C@@H](F)CC1C2C(O)CC2(C)C1CC[C@]2(O)C(=O)CO (stereo not given in full),6.0%,.,1.3%,-2.6%,-2.4%,-7.7%
Cc1cccc(-c2noc(-c3cccnc3NCc3ccccc3Cl)n2)c1,-3.3%,.,.,-19.6%,-7.6%,.
c1coc(-c2nc(-c3ccco3)c(-c3ccco3)nc2-c2ccco2)c1,11.2µM*,?,?,?,7.94µM*,?
COc1ccc2c(C(=O)CN3CCSCC3)c[nH]c2c1,0.6%,?,28.2µM*,-24.3%,?,.
CCOC(=O)C1(CCCc2ccccc2)CCN(C(=O)CCc2cnccn2)CC1,1.8%,0.7%,3.98µM*,7.8%,-5.1%,.
O=C(Nc1sc2c(c1C(=O)O)CCCC2)c1cccs1,-0.7%,-0.9%,-11.2%,-18.1%,?,25.1µM*
CCn1c(SCc2c(F)cccc2Cl)nc(=O)c2c(C(=O)OC)cc(C3CC3)nc21,-7.4%,.,.,-7.7%,?,.
N#Cc1ccc(CN2CC3(CCN(C(=O)c4csnn4)CC3)C2)cc1,.,.,10.5%,.,.,-7.3%
Cc1cccc(NC(=S)NNC(=O)c2csc(C(C)C)c2)c1,0.9%,-15.0%,12.6µM*,1.9%,-1.6%,-12.4%
CN(C(=O)CSc1nc2ccc(Br)cc2c(=O)n1Cc1ccco1)C1CCS(=O)(=O)C1 (stereo not given),7.3%,6.1%,12.6µM*,-13.6%,-1.9%,.
COc1cccc(C(c2sc3ncnn3c2O)N2CCc3ccccc3C2)c1 (stereo not given),1.3%,10.0%,?,2.0%,-4.2%,?
CCc1cc2c3c(c1)C(C)CC(C)(C)N3C(=O)/C2=C1\SC(=O)NC1=O (stereo not given),2.7%,2.4%,.,?,14.1µM*,.
CC1=C(C(=O)OC2CCCC2)C(c2ccc(C)o2)C2=C(CC(c3cccs3)CC2=O)N1 (stereo not given),1.2%,?,14.1µM*,-15.8%,?,-19.3%
CC1CN(CC(=O)Nc2cc(S(=O)(=O)N3CCCC3)ccc2Cl)CC(C)O1 (stereo not given),-1.7%,0.9%,-2.3%,-4.7%,-7.6%,.
CCOc1cc2[nH]c(=S)n(CC3CCCO3)c(=O)c2cc1OCC (stereo not given),5.2%,5.3%,2.51µM*,2.4%,1.3%,-9.9%
CCOC(=O)c1sc(NC(=O)Nc2ccc(Cl)cc2)cc1C,?,-4.5%,7.1%,3.16µM*[quencher],-15.1%,-21.5%
